Laboratory results reported in PubChem BioAssay AID1240 (Sanford-Burnham Center for Chemical Genomics, 2008).
The campaign covered roughly 50,000 compounds. About 800 (1.6%) showed an effect of 50% or more. This is one part of a sample in which strong results are shown more often than they occur.

The compounds below were run against Bcl-2-like protein 10 (Homo sapiens) (UniProt Q9HD36) (assay: Phenotype converters, Bcl-B/TR3 peptide binding displacement, primary biochemical FP (AID 1240;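 note: 0% = Bcl-B with tracer peptide and DMSO and 100% = tracer peptide lacking Bcl-B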)). Conditions: GST-Bcl-B / FITC-TR3 peptide fluorescence polarization; stronger effect = higher value; compound at 3.75 mg/L.
Chain of Bcl-2-like protein 10 (Homo sapiens) (Q9HD36 whole entry, looked up): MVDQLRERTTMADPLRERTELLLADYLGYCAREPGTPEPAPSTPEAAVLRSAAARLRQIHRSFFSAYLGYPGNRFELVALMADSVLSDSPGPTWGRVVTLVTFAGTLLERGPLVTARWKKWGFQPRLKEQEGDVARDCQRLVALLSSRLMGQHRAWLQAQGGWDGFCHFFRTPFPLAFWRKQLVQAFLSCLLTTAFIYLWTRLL

| Structure (SMILES) | displacement [%] |
| --- | --- |
| CCC(Oc1ccccc1)C(=O)NC(C)c1ccccc1 (stereo unspecified) | -18.9 |
| COc1ccc(CN(C)C(=O)c2cccc(C(=O)N(C)Cc3ccc(OC)cc3)c2)cc1 | 10.7 |
| CCOC(=O)C1=C(C)N=c2s/c(=C\c3ccc4c(c3)OCO4)c(=O)n2C1c1ccc(C)cc1 (stereo unspecified) | -7.1 |
| CC(=O)C1=C(O)C(=O)N(c2nc3ccccc3s2)C1c1ccccc1F (stereo unspecified) | -8.5 |
| CC(=O)Oc1ccccc1/C=C1\C=C(c2ccc(C)cc2)OC1=O | -0.2 |
| O=C(Nc1ccc(O)c(-c2nc3ccccc3o2)c1)c1cc2ccccc2o1 | -10.8 |
| COc1cc(/C=N/NC(=O)CSCc2ccc([N+](=O)[O-])cc2)cc(OC)c1OC | 1.6 |
| CCOC(=O)c1cc2n(c1N(C(C)=O)C(C)=O)-c1ccccc1C2=O | -4.9 |
| COc1ccc(OC)c(/C=C(/C#N)C(=O)Nc2cccc(Br)c2)c1 | 100 |
| O=C(/C=C/c1ccccc1)Nc1nnc(-c2ccccc2)s1 | 7.6 |
| CCOC(=O)C1=C(O)/C(=C/c2ccc(Cl)cc2)SC1=Nc1ccc(C)cc1 | 5.9 |
| CN1CCN(Cc2c(O)ccc3c4c(c(=O)oc23)CCC4)CC1 | -0.5 |
| CCOC(=O)C(=O)Nc1ccc(S(=O)(=O)Nc2nccc(C)n2)cc1 | 27.4 |
| CCCOc1ccc(N2C(=O)C3C4C=CC(C4=C(C)C)C3C2=O)cc1 (stereo unspecified) | 9.9 |
| O=C1NC(=S)N/C1=C/c1ccc(Oc2ccc(C(F)(F)F)cc2[N+](=O)[O-])c(Cl)c1 | 88.3 |
| Cc1ccc(S(=O)(=O)/N=C(/NC(=S)N2CCOCC2)c2ccccc2)cc1 | -5.4 |
| CCN(CC)c1ccc(/C=C2\C(=O)NC(=O)N(c3ccc(Br)c(C)c3)C2=O)o1 | 42.6 |
| Cc1cc(/C=C2/NC(=O)NC2=O)c(C)n1-c1ccc(N2CCOCC2)cc1 | -5.1 |
| Cc1ccc(SCCNC(=O)CN(c2ccc(C)cc2)S(C)(=O)=O)cc1 | -13.4 |
| O=[N+]([O-])c1ccc(-c2ccc(/C=C/c3ccc4ccccc4n3)o2)cc1 | 14.8 |
| NC(=O)c1ccc(NC(=O)COc2ccccc2Cl)cc1 | -2 |
| Cc1ccccc1-c1nc2ccccc2c(=O)n1/N=C/c1ccc([N+](=O)[O-])cc1 | 12.8 |
| COc1ccc(C(=O)CSc2nc3c(c(-c4ccc(C)o4)c2C#N)CCCC3)cc1 | 7.6 |
| COC(=O)c1sccc1NC(=O)c1cc(-c2cccs2)nc2ccccc12 | 60.4 |
| COC(=O)c1ccc(C2C(C(=O)OC(C)C)=C(C)N=C3SCCC(=O)N32)cc1 (stereo unspecified) | 11.3 |
| CCOc1ccc(C(=O)Nc2ccc3oc(-c4ccccc4Br)nc3c2)cc1 | 14 |

| Structure (SMILES) | displacement [%] |
| --- | --- |
| N#C/C(=C\c1ccc(-c2ccc3c(c2)COC3=O)o1)C(N)=O | -10.4 |
| CCOc1cc(/C=C2\SC(=S)N(C)C2=O)ccc1O | -6.7 |
| O=C(N/N=C/c1cccs1)C1CC(=O)N(c2ccccc2)C1 (stereo unspecified) | 25 |
| COc1ccccc1N1C(=O)c2cccc3c(N(C)C)ccc(c23)C1=O | 42.1 |
| COc1cccc(OCCCCS)c1 | 10 |
| O=C(Nc1ccccn1)c1cc(-c2ccc(Cl)c(Cl)c2)nc2ccccc12 | 10 |
| Fc1ccc(Nc2nc(-c3ccncc3)nc3ccccc23)cc1F | 47.8 |
| COc1ccc(Br)cc1C(=O)Nc1cccc(-c2nc3cc(C)ccc3o2)c1C | 20.2 |
| COc1cccc(N2C(=O)C(=O)/C(=C(\O)c3ccccc3)C2c2ccc([N+](=O)[O-])cc2)c1 (stereo unspecified) | 4.1 |
| COc1ccc(C2=C/C(=C\c3cccc(OC(C)=O)c3)C(=O)O2)cc1 | 25.4 |
| CN(C)CCNC(=O)/C(=N\O)c1ccccn1 | 15.9 |
| COc1ccc(/C=C2\C=C(c3ccc(Cl)cc3)OC2=O)cc1OC | 147 |
| O=C(Nc1nccs1)c1ccc2c(c1)OCO2 | 32.1 |
| COC(=O)c1ccc(NC(=O)CC(c2ccccc2)c2ccccc2)cc1 | -0.2 |
| O=C1/C(=C/c2ccc3c(c2)OCO3)SC(=S)N1c1ccc(F)cc1 | 11.8 |
| Cc1ccsc1/C=C1\SC(=S)N(c2ccccc2)C1=O | 126 |
| CCOC(=O)C1=C(O)CSC1=Nc1ccc([N+](=O)[O-])cc1 | 112 |
| CCOc1cc(C=C2C(=O)NC(=O)NC2=O)ccc1OCc1c(C)no[n+]1[O-] | 108 |
| CCCCCCCNC1CC(=O)N(c2ccc(Br)cc2)C1=O (stereo unspecified) | 1.7 |
| CCSc1nnc2c(n1)OC(c1ccc(C(=O)O)cc1)Nc1ccccc1-2 (stereo unspecified) | 9.9 |
| COc1cccc(/C=C2\N=C(c3ccccc3OC)OC2=O)c1 | -6 |
| CCN(CC)c1ccc(/C=C2/C(=O)NN(c3cccc(Cl)c3)C2=O)c(O)c1 | 1.9 |
| COc1ccc(NC(=O)CN(c2cc(OC)ccc2OC)S(C)(=O)=O)cc1 | 13.1 |
| O=C(Nc1c(C(=O)Nc2cccc(Cl)c2)cnn1-c1ccccc1)c1ccccc1Cl | 83 |
| COc1ccc(/C=C\C(=O)C2C(=O)c3ccccc3C2=O)cc1 | 122 |
| Cc1ccc(C(=O)Nc2c(C(=O)N3CCC(Cc4ccccc4)CC3)cnn2-c2ccccc2)cc1 | -8.3 |

| Structure (SMILES) | displacement [%] |
| --- | --- |
| O=C(CCCN1C(=O)c2cccc3cccc(c23)C1=O)OC/C=C/c1ccccc1 | 6.6 |
| CCOC(=O)c1csc(NC(=O)c2ccc(C(=O)c3ccccc3)cc2)n1 | -24.4 |
| O=C(Cc1ccc(Br)cc1)Nc1cc([N+](=O)[O-])ccc1Cl | 4.4 |
| COc1cc2nc(-c3ccc([N+](=O)[O-])c(C)c3)oc(=O)c2cc1OC | -11.4 |
| COc1cc(/C=C2/SC(=S)N(C)C2=O)ccc1OCCOc1ccc([N+](=O)[O-])cc1 | 74.5 |
| Clc1ccc2nc(N/N=C/c3ccc4c(c3)OCO4)nc(-c3ccccc3)c2c1 | 83.7 |
| O=C(NCCN1CCOCC1)c1sc2ccccc2c1Cl | -3.6 |
| Cc1ccc2nsnc2c1NC(=O)c1ccc(-c2cccc([N+](=O)[O-])c2)o1 | 105 |
| CCc1ccc(OCC(=O)Nc2ccc(-c3nc4cc(C)c(C)cc4o3)c(O)c2)cc1 | 118 |
| COc1ccc(C2=C/C(=C\c3ccc(OC(C)=O)c(OC)c3)C(=O)O2)cc1 | 39.4 |
| Cc1cc(/C=C2/NC(=S)NC2=O)c(C)n1-c1ccc(N2CCOCC2)cc1 | -9 |
| Cc1cc(C)c(C=C2C(=O)c3ccccc3C2=O)cc1C | -1.6 |
| COc1cc(C=C2C(=O)NC(=O)NC2=O)ccc1OCCO | -2.4 |
| COC(=O)c1c(C)oc2ccc(OCc3cccc(Br)c3)cc12 | 9.3 |
| Cc1ccc([N+](=O)[O-])cc1-c1ccc(/C=C(\C#N)c2nc3ccccc3[nH]2)o1 | -0.7 |
| Cc1ccc(OCC(=O)O/N=C(\N)Cc2ccc([N+](=O)[O-])cc2)c(C)c1 | 5.9 |
| O=[N+]([O-])c1cccc2c1NC(c1ccc(Cl)cc1)C1CC=CC21 (stereo unspecified) | 7.5 |
| Cc1ccc(CN2CCN(/N=C\c3cc(Br)ccc3O)CC2)cc1 | -6 |
| COc1ccccc1N1C(=O)c2cccc3c(Cl)ccc(c23)C1=O | 22.2 |
| COc1ccc(NC(=O)c2ccccc2NC(=O)c2ccc(C)cc2)cc1 | -10.2 |
| Cc1csc(Nc2ccccc2)[n+]1CCO | 4.4 |
| O=C(CSc1nc2ccccc2s1)c1ccc2ccccc2c1 | 11.9 |
| O=C(NC(=S)Nc1ccc(N2CCCCC2)c(Cl)c1)c1ccco1 | -7.1 |
| NC(=O)C1CCN(C(=O)c2ccc([N+](=O)[O-])cc2)CC1 | 4.4 |
| CCCCNC(=O)/C(=C/c1ccc(C)o1)NC(=O)c1ccccc1 | 13.1 |
| COn1c(=O)c(-c2ccccc2)[n+]([O-])c2ccccc21 | 15.9 |

| Structure (SMILES) | displacement [%] |
| --- | --- |
| Cc1ccc(NC(=S)NC(=O)c2ccccc2)cc1Br | 9 |
| O=C(Nc1cccnc1)c1ccc(-c2ccccc2[N+](=O)[O-])o1 | 48.4 |
| Cc1ccc(-c2nc3ccccc3[nH]2)s1 | 0.7 |
| O=C(N/N=C/c1ccc(Br)c([N+](=O)[O-])c1)c1cccs1 | 113 |
| Cc1cccc(NC(=O)CN(c2ccc(C(C)C)cc2)S(=O)(=O)c2ccccc2)c1 | 2.4 |
| COc1ccccc1NC(=O)C1=C(C)NC(=O)NC1c1cccc([N+](=O)[O-])c1 (stereo unspecified) | -7.1 |
| Cc1ccc(-c2ccc(C(=O)Nc3ccc(N4CCOCC4)cc3)o2)cc1Cl | 10.8 |
| O=C1NC(=O)C(=Cc2ccc(-c3cccc(Br)c3)o2)C(=O)N1 | 81.1 |
| C=CCn1c(C)c(/C=C(/C#N)C(=O)Nc2ccc(OC)cc2)c2ccccc21 | -6.6 |
| O=C(O)CCCN1C(=O)/C(=C/c2cccc(Br)c2)SC1=S | 91.2 |
| CCOc1ccc(/C=N\NC(=O)c2ccc(Br)cc2)c(O)c1 | 6.9 |
| O=C(/C=C/c1ccc(-c2ccc(Cl)cc2)o1)c1ccccc1 | 41.8 |
| O=C(Nc1ccccc1[N+](=O)[O-])c1ccc2ccccc2n1 | 89.3 |
| CC(=O)NC1=NC(=O)/C(=C\c2cccs2)S1 | 109 |
| O=C(CSc1nc(-c2ccccc2)c(-c2ccccc2)o1)Nc1nccs1 | 106 |
| O=C1NC(=O)N(c2ccccc2)C(=O)/C1=C\c1ccc(-c2ccccc2Cl)o1 | 42.6 |
| CCOC(=O)c1c(C)oc2cc(Br)c(OCC(=O)OCc3ccccc3)cc12 | 10.8 |
| CCOc1cc(/C=C2\C(=O)NC(=O)N(c3cc(C)cc(C)c3)C2=O)cc(Cl)c1O | 11.4 |
| COc1ccc(/C=C2\SC(=S)N(c3ccc(F)cc3)C2=O)cc1OC | 105 |
| O=C(/C=C/c1ccc(-c2cccc([N+](=O)[O-])c2)o1)Nc1ccc(Cl)cc1 | 4.5 |
| COc1ccc(/C=C2/SC(=S)N(Cc3ccccc3)C2=O)cc1OC | 16.1 |
| COc1cc(/C=C2\N=C(c3ccccc3)OC2=O)cc(Br)c1OCc1c(C)no[n+]1[O-] | -1.1 |
| Clc1ccc(CN2CCN(/N=C/c3ccc(Br)s3)CC2)cc1 | 14.6 |
